Source: PubChem BioAssay AID2289 (National Center for Advancing Translational Sciences (NCATS), 2010)
Screen size: about 340,000 compounds; about 3,300 (0.97%) were called active. About 9% were inconclusive and are not listed. Calls follow the shape of the dose curve; as a rule, active = well fitted inhibition curve with a large enough effect; inconclusive = small, poorly fitted or top-dose-only effect, or effect the other way; inactive = flat fitted curve, though single readings scatter. The list shows a part of the results.

Assay: qHTS Assay for Modulators of miRNAs and/or Inhibitors of miR-21; also: nearly all actives have a fitted effect of over 55% in size
Settings: HeLa miR-21-FLuc reporter, luciferase luminescence, 48 h; actives lower the signal
Method in brief: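 Luminescence from a firefly luciferase reporter carrying a miR-21 binding site downstream, stably expressed under a CMV promoter in HeLa cells that make miR-21 endogenously, reports miRNA modulation after 48 h compound exposure up to approximately 40uM final.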
Potency is read from the fitted curve at half-maximal effect.

Potency, active:
N/C(=N\OC(=O)COc1ccc(Br)cc1Cl)c1ccncc1 0.927 µM, O=C(NC(=S)Nc1ccc(Cl)cc1)c1ccccc1 4.65 µM, O=C(O)C(=O)/C(=C\c1ccsc1)c1ccc2ccccc2n1 1.47 µM, O=[N+]([O-])c1cccc(-c2ccc(SCc3ccccn3)nn2)c1 6.56 µM, COc1ccnc(Oc2ccc3ccccc3c2)c1C#N 2.93 µM, CCCCOC(=O)Nc1ccc(C(C)C)cc1 11.7 µM, COc1ccc(OCc2cc(C(=O)N3CCCC(OC)C3)no2)c2ccccc12 (configuration not stated) 16.5 µM, CCOC(=O)C1(Cc2cccc(OC)c2)CCCN(C(=O)CCN2CCCO2)C1 (configuration not stated) 5.85 µM, COc1ccc(C(=O)N/N=C(/C)c2ccc(N3CCCCC3)cc2)cc1 8.26 µM, N/C(=N\OC(=O)c1ccco1)c1cccc(Br)c1 3.69 µM, Cc1csc(NC(=S)NC(=O)c2ccccc2)n1 1.31 µM, O=C(COc1ccccc1Cl)Nc1ccc2c(c1)OCO2 1.85 µM, Clc1cccc(CSc2ncn(-c3ccccc3)n2)c1 16.5 µM, CCC(=O)Nc1ccc2c(c1)ncn2-c1ccccc1 7.36 µM, Cn1c(-c2ccc3nc(N)sc3c2)nc2cc(N)ccc21 18.5 µM, CCc1ccc2oc(-c3cc(N=Cc4cccc(OC)c4O)ccc3O)nc2c1 0.656 µM, Cc1ccc(C(=O)Cc2nnc(C)s2)cc1 4.14 µM, CCN(CC)CCn1c2ccccc2c2nc3ccc([N+](=O)[O-])cc3cc21 14.7 µM, O=C(O)c1ccc(N/N=C2/CCCc3ccccc32)cc1 6.56 µM, CCn1c(O)c(N=Nc2ccc3ccccc3n2)c2ccccc21 1.04 µM, COc1cccc2cc(-c3ccccc3)c(=O)oc12 1.65 µM, COc1ccc(C(=O)N[C@H](C(=O)Nc2nc3c(s2)CCCC3)C(C)C)cc1 2.93 µM, S=C(N=Nc1ccccc1)NNc1ccccc1 5.21 µM, Cc1cccc(OCCn2c(=O)sc3ccccc32)c1 5.21 µM, CSc1ccccc1OCc1cc(C(=O)N(C)Cc2nonc2C)no1 8.26 µM, CCC(=O)Nc1cc(C(=O)OCC(=O)c2ccccc2Cl)ccc1C 10.4 µM, CCOCCCNC(=O)c1cccc(OC2CCN(S(C)(=O)=O)CC2)c1 5.85 µM, Clc1ccc2nc(N3CCCCC3)sc2c1 2.07 µM, O=C(NCc1ccccc1)C(=O)Nc1cccc(C(=O)O)c1 0.185 µM, CCc1nn2c(=O)cc(COC(=O)c3cccs3)nc2s1 9.27 µM, O=C(COc1ccccc1)N1CCc2ccccc21 4.65 µM, CC1CCCN(c2nc3ccsc3c(=O)s2)C1 (configuration not stated) 8.26 µM, CCN1CCN(Cc2ccc(NC(=O)Nc3ccc(SC)cc3)cc2)CC1 14.7 µM, O=S(=O)(Cc1cc(-c2ccccc2Cl)no1)c1ccccc1 5.21 µM, CCn1cnc2cc(NCc3ccc(Br)cc3)ccc21 3.29 µM, O=C(/C=C/c1ccco1)Nc1ccc(N2CCCC2)cc1 1.65 µM, Cc1nn2c(N)c(C#N)cnc2c1-c1ccccc1 16.5 µM, Cc1ccc2nc3c(cc(S(=O)(=O)c4ccccc4)c(=N)n3Cc3ccco3)c(=O)n2c1 5.85 µM, N/C(=N\OC(=O)COc1ccc(Cl)cc1Cl)c1ccncc1 0.585 µM, C/C(=N\Nc1ccccc1C(=O)O)c1ccncc1 8.26 µM, Cc1ccc(-c2ccc(/C=N/O)o2)cc1[N+](=O)[O-] 16.5 µM, Cc1ccc(NC(=O)c2c(Cl)nc3ccccn23)cc1 2.93 µM, Cc1cc2cc(C=C(C#N)C#N)c(Cl)nc2cc1C 7.36 µM, Cc1snc(SCC(=O)c2ccc(F)cc2)c1C#N 4.65 µM, CCCOc1ccc(-c2csc(N)n2)cc1[N+](=O)[O-] 5.21 µM, CCOc1ccc(NC(=O)c2csc3c2CCCC3)cc1 2.07 µM, Nc1nccc(/C=C/c2ccc(Cl)cc2)n1 2.07 µM, CCOC(=O)c1c(C)c(C(=O)NCCc2ccccc2)c(C)n1C 11.7 µM, CC(C)n1c(/C=C/c2ccccc2)nc2ccccc21 6.56 µM, COC(=O)c1ccc(Cn2nnc3sc4c(c3c2=O)CCCC4)cc1 6.56 µM, Cc1ccsc1C(=O)NNC(=O)C1CCCCC1C(=O)O (configuration not stated) 1.85 µM, S=C(NCCc1ccccc1)NCCc1ccccc1 2.61 µM, COc1ccc(/C=C/c2ccncc2)cc1OC 16.5 µM, Cc1ccc(-c2nc(-c3ccncc3)no2)cc1 1.47 µM, CCOC(=O)c1cc2c(nc1N)CC(C)(CC)OC2 (configuration not stated) 7.36 µM, CCc1cc(CNC(=O)CCc2nnc(CCCc3ccccc3)o2)on1 7.36 µM, CN(C)c1ccc(N=Nc2cccc3ccoc23)cc1 0.826 µM, Cc1cccc(-n2nnc(-c3nc(-c4cccs4)no3)c2N)c1C 0.0927 µM, CN(/N=C/c1ccc2c(c1)OCO2)c1ccccc1 6.56 µM, O=c1cccccc1NN=C1CCCCC1 11.7 µM, Cc1cc(C)c(C#N)c(SCC(=O)Nc2ccc3c(c2)OCO3)n1 3.29 µM, O=C(NCc1ccccc1)c1cccc(COc2cc(Cl)ccc2Cl)c1 7.36 µM, Clc1nc(-c2cccnc2)nc2scc(-c3ccccc3)c12 7.36 µM, O=C(CC1NCCc2ccccc21)Nc1cccc(Cl)c1 (configuration not stated) 16.5 µM, CN(C)CCNC(=O)c1cc2sc3ccccc3c2s1 16.5 µM, COc1ccc(OCC(=O)Nc2ccc(-c3nc4cc(Cl)ccc4o3)cc2)cc1 2.93 µM, C=CCSc1cc(C)nc2c(-c3ccccc3)cnn12 2.07 µM, CCc1nc(NC(C)(C)C)c2cnn(-c3ccccc3)c2n1 7.36 µM, COc1ccc(CC(=O)Nc2cc3oc4ccccc4c3cc2OC)cc1 14.7 µM, COc1ccc(Nc2nc(N)nc(CSC(=S)N3CCCCC3)n2)cc1 14.7 µM, Oc1ccc(/C=N/Nc2ccc(C(F)(F)F)cn2)cc1O 10.4 µM, COc1cc(C2NC(=O)c3c(sc4c3CCN(C)C4)N2)ccc1OC(=O)c1ccccc1 (configuration not stated) 13.1 µM, Oc1ccccc1CNc1cccc2cccnc12 18.5 µM, CC1C2CC(C/C2=N/NC(=O)c2cccs2)C1(C)C (configuration not stated) 5.21 µM, Fc1ccc(OCc2nnc(-c3ccccc3Br)o2)c(Cl)c1 13.1 µM, O=C(N/N=C1/CC2C=CCC12)c1ccco1 (configuration not stated) 5.21 µM, CCCC(=O)N1c2ccc(-c3csc(N)n3)cc2CC1C (configuration not stated) 1.85 µM, O/N=C/c1ccc(OCc2ccccc2)c(Cl)c1 2.07 µM, Cc1cccc(S(=O)(=O)Nc2ccc(-c3nc4ccc(C)cc4s3)cc2)c1 2.07 µM, CCOC(=O)c1sc2nc3c(cc2c1N)COC(C(C)C)C3 (configuration not stated) 0.0414 µM, CCn1ncc(/C=C/C(=O)c2ccccc2)c1C 5.21 µM, Cc1ccc(C2=NNC3(CCOC(C)(C)C3)S2)cc1 (configuration not stated) 3.69 µM, CCOc1ccc(/C=N/Nc2ccccn2)cc1OC 5.21 µM, Cc1nc(C)c(-c2ccc(SCc3ccccc3F)nn2)s1 14.7 µM, Cc1nc(-c2ccc(Cl)cc2)sc1C(=O)O 11.7 µM, CCSc1nc(N)nc(-c2cccs2)c1C#N 16.5 µM, O=C(/C=C/c1ccccc1[N+](=O)[O-])Nc1cccnc1 7.36 µM, O=C(Nc1ccc(F)cc1F)c1ccc2ncsc2c1 13.1 µM, Cc1cccc(OCCn2nnc3sc4c(c3c2=O)CCCC4)c1 18.5 µM, O=C(O)c1ccc(N/N=C/c2cccc3cccnc23)cc1 0.369 µM, COCC(C)N=C1NN=C(c2c[nH]c3ccccc23)CS1 (configuration not stated) 6.56 µM, O=C(c1ccco1)N1CCc2ccccc21 5.85 µM, Cc1ccc2oc(-c3cccc(NC(=S)NC(=O)c4cccs4)c3)nc2c1 4.14 µM, C/C(=N\N=c1/sc2ccccc2n1C)c1ccccn1 11.7 µM, O=C(CSc1nccn1-c1ccccc1)Nc1nc2ccccc2s1 6.56 µM, Cc1ccc(-n2ncc3c(NC4CCCCC4)ncnc32)cc1 0.521 µM, O=C(Nc1ccccc1)c1ccc(-c2ccccc2C(F)(F)F)o1 13.1 µM, CCc1ccccc1OCC(=O)Nc1ccc2c(c1)OCCO2 5.21 µM, Cc1cc(C(=O)CSc2ccc(F)cc2)cc(C)c1O 9.27 µM, O=C(Nc1ccc2c(c1)CCC2)c1cccc(F)c1 4.14 µM, O=C(/C=C/Nc1ccccc1O)c1ccco1 18.5 µM, N/C(=N\OC(=O)COc1ccc(Cl)cc1Br)c1ccncc1 1.65 µM, Cc1cc(Cl)c2oc(C(=O)N3CCN(C(=O)c4ccco4)CC3)c(C)c2c1 14.7 µM, Cc1ccc(-c2nc3ccccc3nc2NN)cc1 1.17 µM, Cc1sc(NC(=O)C2C3CCC(O3)C2C(=O)O)nc1-c1ccc(CC(C)C)cc1 (configuration not stated) 3.69 µM, Clc1ccccc1CSc1ncn(-c2ccccc2)n1 5.85 µM, c1ccc(-c2nnc(-c3ccccc3)o2)cc1 1.31 µM
